# Results with a measured potency or affinity are listed apart.
# System: Cryptococcus neoformans
# Settings: Concentration 20 uM; ASSAY_TEST Inhibition of Fungal Growth; detection method Resazurin; Absorption (OD600-OD570); plate type 384well; NBS; CORNING #3640
row,Compound,Inhibition [%]
1,O=[N+]([O-])c1cc(-c2ccc([As](=O)(O)O)cc2)ccc1[As](=O)(O)O,-9.04
2,O=P(Oc1ccccc1)(Oc1ccccc1)c1ccccc1,-2.59
3,Cc1ccccc1-n1c(/C=C\c2ccccn2)nc2ccccc2c1=O,-6.01
4,CSc1nc(=O)c(/N=N/c2ccc([As](=O)(O)O)cc2)c(N)[nH]1,-16.43
5,COc1ccc2c(c1)C13CCN(C)C(C2)C1CCC1(C3)OCCO1 (configuration not stated),-7.98
6,CCCC(=O)N(C)C1=Nc2ccc(Cl)cc2C(c2ccccc2)=[N+]([O-])C1,-4.22
7,O=P(OC1=CCCCC1)(c1ccccc1)c1ccccc1,-2.72
8,O=C(Nc1ccc(F)cc1)Oc1cccnc1O,-4.36
9,CC(C)(C)c1cc(C=C(C#N)C#N)cc(C(C)(C)C)c1O [TYRPHOSTIN A9],6.62
10,SC1=NC2(CCCCC2)NC12CCCCC2,-3.97
11,Cc1ncc([N+](=O)[O-])n1CCOC(N)=O [BAMNIDAZOLE],7.78
12,C=CCNC(=S)Nc1ccc(OC(=O)Nc2ccc(Cl)c(Cl)c2)cc1,-4.79
13,CC(C)CC(NC=O)C(=O)O.COc1cc2c(cc1OC)C13CCN4CC5=CCOC6CC(=O)N2C1C6C5CC43 (configuration not stated),-3.45
14,CN(C)C1CCc2[nH]c3c(F)cc(F)cc3c2C1 (configuration not stated) [FLUCINDOLE],-13.31
15,C1CC2NCCC3NCCC(N1)N32 (configuration not stated),-3.22
16,CCN1CCc2ccccc2C1,-10.24

row,Compound,Inhibition [%]
1,c1ccc(C2NCCc3[nH]cnc32)cc1 (configuration not stated),13.69
2,CN(C)P(=O)(N(C)C)N1CC1,-11.15
3,O=C1/C(=C\c2ccccc2)C2OCC=C3CN4CCC56c7ccccc7N1C5C2C3CC46 (configuration not stated),-4.36
4,CN1CCN(c2nc(N)c(Br)c(Cl)n2)CC1,-7.43
5,FCCN(CCF)c1cccc(Cl)c1,-7.02
6,CN1CCC(c2c[nH]c3ccccc23)C1 (configuration not stated),10.07
7,CCN1CC2C3CCC(C)(O3)C2C1 (configuration not stated),-3.82
8,COc1ccc(CCNC2(C#N)CCCCC2)cc1OC,-6.07
9,COc1ccc2c(c1O)[C@]13CCN(C)[C@H](C2)[C@@H]1CCC(=O)C3,-12.71
10,COc1ccc2c(c1)NP(=S)(Oc1ccccc1)N2 (configuration not stated),0.61
11,O=C1C[C@@H]2OCC=C3C[N+]4([O-])CC[C@]56c7ccccc7N1[C@H]5[C@H]2[C@H]3C[C@@H]64 (some centres not stated),-6.02
12,NC=C1C(=O)N(c2ccccc2)C(=O)N(c2ccccc2)C1=O,-6.24
13,CN1CCCC1c1ccc(O)nc1 (configuration not stated),-7.69
14,C[C@H]1[C@H](C)N1CC(O)Cn1ccnc1[N+](=O)[O-] (some centres not stated),-3.91
15,C[C@H]1CC[C@H]2NCCN[C@H]2C1,-10.77
16,Cc1ccccc1NC(=O)Oc1cccc(OC(=O)c2ccccc2)c1,-5.38
